In PubChem BioAssay AID651687 (Broad Institute, 2012) one finds inhibition data, which are given here for 62 molecules.

“And” between values parts separate entries of the source, which are not always exact repeats. Equal entries are not always repeated. About 600 (0.17%) of roughly 350,000 compounds were called active.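 How the source made its calls: active means every replicate shows inhibition of at least 40%; inconclusive means mean inhibition at least 40% but some replicate below; inactive means the rest.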 This excerpt belongs to a sample that is enriched for actives. Where a structure was tested more than once in an assay, its records may differ in their call.

The experiment is described as follows: compounds lowering acetylated PGC1a in cells – cell-based, U2OS, AlphaScreen, inhibitor mode, primary screen (AID 651687).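 Further: 0% = neutral control wells and 100% = positive control wells.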 As to conditions: U2OS PGC1a acetylation, AlphaScreen anti-acetyl-lysine; at 15.6 µM; stronger effect = higher value; with virally co-expressed GCN5 acetyltransferase.
A word on the inhibition: it is the change of the read-out against control, counted positive when it falls. `CC(C)CC#Cc1ccc2c(c1)O[C@H](CN(C)C(=O)C1CC1)[C@@H](C)CN([C@@H](C)CO)S2(=O)=O`: the inhibition was 3.73% (inactive).

In the case of `O=C(Nc1ccc(C(F)(F)F)cc1)N[C@@H]1CC[C@H](CCNC(=O)c2ccccc2F)O[C@H]1CO`, the inhibition is 10.8% (inactive).

Turning to `COc1ccccc1C#Cc1cnc2c(c1)C(=O)N([C@@H](C)CO)C[C@@H](C)[C@H](CN(C)C(=O)CN(C)C)O2`, the inhibition is -1.48% (inactive).

As to `Cc1noc(C)c1S(=O)(=O)Nc1ccc2c(c1)CC(=O)N([C@H](C)CO)C[C@@H](C)[C@@H](CN(C)C)O2`, the inhibition was 4.76% (inactive).

For the molecule `CCCC(=O)Nc1ccc2c(c1)C(=O)N(C)[C@@H]1CC[C@H](CC(=O)NCCN3CCCCC3)O[C@@H]1CO2`, the inhibition is 1.12% (inactive).

Regarding `CC(C)NC(=O)N(C)C[C@H]1Oc2c(NS(C)(=O)=O)cccc2C(=O)N([C@@H](C)CO)C[C@H]1C`, the inhibition is 3.18% (inactive).

Take `O=C(NC1=CC(=O)c2ccccc2C1=O)c1ccccc1`: the inhibition was 80.8% (active).

For `CCCN1C[C@@H](C)[C@H](OC)CN(C)C(=O)c2cc(NC(=O)CC)ccc2OC[C@@H]1C`, the inhibition was 3.35% (inactive).

With `COc1ccccc1C(=O)Nc1ccc2c(c1)OC[C@@H](C)NC[C@H](C)[C@@H](OC)CN(C)C2=O`, the inhibition is -5.63% (inactive).

As for `Cc1cc(C(=O)Nc2cccc3c2O[C@@H](CN(C)S(=O)(=O)c2ccc(F)cc2)[C@@H](C)CN([C@H](C)CO)C3=O)n(C)n1`, the inhibition is 4.7% (inactive).

For `NC(=NC(=O)c1ccccc1)N1CCOCC1`, the inhibition was 84.1% (active).

In the case of `Cn1cnc(S(=O)(=O)N2CC[C@@H]3[C@H]2c2cc(C#Cc4cccc(F)c4)ccc2N[C@@H]3CO)c1`, the inhibition is -5.83% (inactive).

As to `COCC(=O)Nc1ccc2c(c1)OC[C@@H](C)N(C(=O)c1cnccn1)C[C@H](C)[C@@H](OC)CN(C)C2=O`, the inhibition is -1.16% (inactive).

With `Cc1noc(C)c1NC(=O)N(C)C[C@H]1OCCCC[C@H](C)Oc2ccc(NC(=O)Cc3ccccc3)cc2C(=O)N([C@H](C)CO)C[C@@H]1C`, the inhibition is 0.037% (inactive).

As for `O=C(Nc1ncccc1O)c1ccc(C(=O)c2ccccc2)cc1`, the inhibition is 5.14% (inactive).

Take `CO[C@H]1CN(C)C(=O)c2cc(NC(=O)C3CC3)ccc2OC[C@H](C)N(C(=O)CN(C)C)C[C@H]1C`: the inhibition is -4.9% (inactive).

As to `Cc1ccccc1-c1ccc([C@H]2[C@@H](CO)N3C(=O)CN(C(=O)c4ccncc4)C[C@H]23)cc1`, the inhibition is -5.89% (inactive).

With `C[C@H]1CN([C@@H](C)CO)C(=O)c2cc(-c3ccc(C#N)cc3)cnc2O[C@@H]1CN(C)Cc1ccncc1`, the inhibition is -4.55% (inactive).

Turning to `COc1ccc(S(=O)(=O)Nc2ccc3c(c2)C(=O)N([C@H](C)CO)C[C@H](C)[C@@H](CN(C)Cc2ccccc2)OCCCC[C@@H](C)O3)cc1`, the inhibition was -2.9% (inactive).

For the molecule `O=C(C[C@@H]1CC[C@@H](NC(=O)c2cccnc2)[C@H](CO)O1)NCCN1CCCCC1`, the inhibition is 6.21% (inactive).

In the case of `COC(=O)C[C@H]1CC[C@@H]2[C@@H](COc3ccc(NC(=O)Nc4ccc(Cl)cc4)cc3C(=O)N2C)O1`, the inhibition was -4.91% (inactive).

In the case of `COCC(=O)Nc1ccc2c(c1)[C@H]1C[C@H](CC(=O)NCc3cccnc3)O[C@H](CO)[C@H]1O2`, the inhibition is 5.71% (inactive).

Regarding `Cc1noc(C)c1NC(=O)Nc1ccc2c(c1)C(=O)N([C@H](C)CO)C[C@@H](C)[C@@H](CN(C)S(=O)(=O)c1ccc(Cl)cc1)OCCCC[C@H](C)O2`, the inhibition was 0.953% (inactive).

On to `CC(=O)N(C)C[C@@H]1Oc2ncc(C#CCc3ccccc3)cc2C(=O)N([C@H](C)CO)C[C@H]1C`, for which the inhibition is 2.72% (inactive).

Consider `C[C@@H]1CCCCO[C@@H](CN(C)C(=O)c2ccccc2)[C@H](C)CN([C@@H](C)CO)C(=O)c2cc(NS(C)(=O)=O)ccc2O1`, for which the inhibition was -1.5% (inactive).

As to `C/C(Cc1ccccc1)=N\NC(=O)CNC(=O)c1ccccc1Cl`, the inhibition is 5.72% (inactive).

For `CO[C@H]1CN(C)C(=O)c2ccc(NC(=O)NC(C)C)cc2OC[C@@H](C)N(C(=O)CN(C)C)C[C@H]1C`, the inhibition is 9.74% (inactive).

As to `COc1ccc(NC(=O)N2C[C@H](O)COC[C@H]3O[C@@H](CC(=O)NC4Cc5ccccc5C4)CC[C@@H]32)cc1`, the inhibition is 1.58% (inactive).

With `COc1ccc2c3c(n(C)c2c1)[C@@H](CO)N(C(=O)CN1CCOCC1)CC31CCN(C(=O)C2CC2)CC1`, the inhibition was 5.01% (inactive).

Take `C[C@@H]1CCCCO[C@@H](CN(C)C(=O)Cc2ccccc2)[C@H](C)CN([C@@H](C)CO)C(=O)c2cc(NC(=O)Nc3ccc4c(c3)OCO4)ccc2O1`: the inhibition is -5.63% (inactive).

Regarding `C[C@H](CO)N1C[C@H](C)[C@H](CN(C)C)Oc2ncc(/C=C/c3ccccc3)cc2C1=O`, the inhibition is -8.6% (inactive) and 4.49% (inactive).

Turning to `O=C(C1CC1)N1CC(=O)N2[C@H](CO)[C@@H](c3ccc(-c4ccccc4F)cc3)[C@@H]2C1`, the inhibition was 6.24% (inactive).

As to `N#Cc1ccc(-c2ccc(C3[C@@H]4CN(S(=O)(=O)c5ccc(F)cc5)C[C@H]3N4)cc2)cc1` (some centres not stated), the inhibition was -1.35% (inactive) and 58.1% (active).

Regarding `CO[C@H](C(=O)N(C)C[C@@H]1OCc2ccccc2-c2c(n(C)c3ccccc23)C(=O)N([C@@H](C)CO)C[C@H]1C)c1ccccc1`, the inhibition is -1.42% (inactive).

For `C[C@@H](NC(=O)C[C@@H]1CC[C@@H]2[C@H](COC[C@@H](O)CN2C(=O)Nc2cccc(F)c2)O1)c1ccccc1`, the inhibition was 0.238% (inactive).

On to `COCCCn1c(CCC(=O)O)ccc1-c1ccc(F)cc1`, for which the inhibition was -1.42% (inactive).

Regarding `C[C@@H]1CN([C@H](C)CO)C(=O)c2cc(NC(=O)c3ccccc3)ccc2O[C@@H](C)CCCCO[C@H]1CN(C)C(=O)c1ccncc1`, the inhibition was 8.37% (inactive).

Turning to `CO[C@H]1CN(C)C(=O)c2ccc(NS(C)(=O)=O)cc2OC[C@@H](C)N(Cc2ccccc2)C[C@H]1C`, the inhibition was 4.39% (inactive).

As to `N#Cc1ccc(-c2ccc(C3[C@@H]4CN(S(=O)(=O)c5ccccc5F)C[C@H]3N4)cc2)cc1` (some centres not stated), the inhibition was -0.54% (inactive) and -4.45% (inactive).

In the case of `CO[C@H]1CN(C)C(=O)c2ccc(NC(=O)c3nc4ccccc4s3)cc2OC[C@@H](C)N(Cc2cncnc2)C[C@H]1C`, the inhibition is 10.9% (inactive).

As for `C[C@@H]1CN([C@@H](C)CO)C(=O)c2cc(NS(C)(=O)=O)ccc2O[C@H]1CN(C)C(=O)Nc1ccc(F)cc1`, the inhibition was 0.678% (inactive).

For `Cc1noc(C)c1S(=O)(=O)Nc1ccc2c(c1)CC(=O)N([C@@H](C)CO)C[C@H](C)[C@H](CN(C)S(=O)(=O)c1ccc(Cl)cc1)O2`, the inhibition is 10.3% (inactive).

With `COCC(=O)Nc1ccc2c(c1)OC[C@@H](C)N(Cc1cocn1)C[C@@H](C)[C@@H](OC)CN(C)C2=O`, the inhibition is 11.7% (inactive).

Turning to `C[C@H]1CN([C@@H](C)CO)C(=O)c2cccc(NC(=O)Nc3ccccc3)c2O[C@H]1CN(C)S(=O)(=O)c1ccc(F)cc1`, the inhibition is -3.23% (inactive).

`O=C(C[C@@H]1CC[C@H](NC(=O)CN2CCOCC2)[C@@H](CO)O1)NCCc1ccccc1`: the inhibition was -5.55% (inactive).

On to `CN(C)C(=O)c1cccc(-c2ccc(C3[C@@H]4CN(S(=O)(=O)c5ccc(F)cc5)C[C@H]3N4)cc2)c1` (some centres not stated), for which the inhibition was -5.35% (inactive) and -8.12% (inactive).

Take `CCNC(=O)C[C@@H]1CC[C@@H]2[C@@H](COc3ccc(NC(=O)Nc4ccccc4F)cc3C(=O)N2C)O1`: the inhibition was 2.36% (inactive).

Turning to `COc1ccc(S(=O)(=O)Nc2ccc3c(c2)C(=O)N([C@H](C)CO)C[C@H](C)[C@@H](CN(C)C)OCCCC[C@H](C)O3)cc1`, the inhibition is -0.646% (inactive) and 1.73% (inactive).

As for `Cc1noc(C)c1NC(=O)Nc1ccc2c(c1)C(=O)N([C@@H](C)CO)C[C@H](C)[C@@H](CN(C)C(=O)Nc1ccccc1)O2`, the inhibition was -6.84% (inactive).

`Cc1noc(C)c1NC(=O)N(C)C[C@@H]1Oc2ccc(NC(=O)Nc3ccc4c(c3)OCO4)cc2CC(=O)N([C@H](C)CO)C[C@H]1C`: the inhibition was -8.32% (inactive).

As for `C[C@@H]1CN([C@H](C)CO)C(=O)c2cccc(NC(=O)c3nc4ccccc4s3)c2O[C@@H]1CN(C)Cc1ccc(Oc2ccccc2)cc1`, the inhibition is 16.2% (inactive).

As for `COc1cc(NC(=O)c2[nH]cnc2C(N)=O)cc(C(=O)Nc2cccc(C(F)(F)F)c2)c1`, the inhibition was 62.8% (active).

Take `O=C(C[C@H]1C=C[C@@H](NC(=O)c2cnccn2)[C@H](CO)O1)NCc1ccccc1F`: the inhibition was -3.99% (inactive).

For `COc1ccc(NC(=O)Nc2ccc3c(c2)C(=O)N([C@@H](C)CO)C[C@H](C)[C@@H](CN(C)S(=O)(=O)c2ccc(Cl)cc2)O3)cc1`, the inhibition was -2.11% (inactive).

On to `C[C@@H]1CN([C@@H](C)CO)C(=O)c2cc(NC(=O)Nc3ccc4c(c3)OCO4)ccc2O[C@@H](C)CCCCO[C@H]1CN(C)C(=O)Nc1ccc(C(F)(F)F)cc1`, for which the inhibition is -7.26% (inactive).

`C[C@H](O)C#Cc1ccc([C@H]2[C@H](CO)N3CCCCN(C(=O)c4ccc(F)cc4)C[C@@H]23)cc1`: the inhibition was -4.78% (inactive).

As for `CCOc1ccccc1CN1CCN(C2CCC2)CC1CCO` (configuration not stated), the inhibition is 74.8% (active).

As to `Cc1ccc(S(=O)(=O)N[C@@H]2CC[C@@H](CCn3cc(C(C)C)nn3)O[C@H]2CO)cc1`, the inhibition was -5.62% (inactive).

In the case of `COc1ccc(-c2ccc(CCC(=O)O)n2NC(=O)c2ccc(C(C)(C)C)cc2)cc1`, the inhibition was 43.5% (active).

With `CN1c2ccc(C#Cc3ccccc3F)cc2[C@@H]2[C@@H](CCN2C(=O)Cc2cccnc2)[C@H]1CO`, the inhibition is -8.75% (inactive).

With `CN(C)CC(=O)Nc1ccc2c(c1)[C@H]1C[C@H](CC(=O)NCc3ccc4c(c3)OCO4)O[C@@H](CO)[C@H]1O2`, the inhibition is -4.35% (inactive).

On to `Clc1ccc(C[n+]2cc(-c3ccccc3)n3c2CCC3)cc1`, for which the inhibition is -17.2% (inactive).
